# Measured values taken from PubChem BioAssay AID463173 (ICCB-Longwood Screening Facility, Harvard Medical School, 2010).
# In all, about 52,000 compounds went through this assay and about 4,300 (8.3%) were called active. Cut-off read from the data, not from the text of the source: active = survival mostly below about 52% (no sharp cut-off); inactive = mostly above about 56%. Shown is part of a subset that was picked to be rich in actives.
# System: DeltatarO mutant
# Experiment: S. aureus survival, RN4220 and DeltatarO strains – OD600, teichoic acid synthesis inhibitors, primary screen (AID 463173)
# Details: S. aureus RN4220 wild type/DeltatarO growth, OD600, 18 h, stronger effect = lower value, screened at 18.75 µg/mL (by protocol)
row,SMILES,survival
1,CCOc1ccc(-n2c(SCC(=O)N3CCCCC3)nc3c([nH]c4ccccc43)c2=O)cc1,107% (inactive)
2,O=C1CCSc2ccc(S(=O)(=O)Nc3ccc(Cl)c(C(F)(F)F)c3)cc2N1,72% (inactive)
3,CCC(Cn1nnc2ccccc2c1=O)NC(=O)Nc1ccc(C)cc1C (stereo unspecified),44% (active)
4,COC(=O)c1ccc(NC(=O)CN(CCc2ccccc2)S(=O)(=O)c2ccc(OC)cc2)cc1,69% (inactive)
5,CCOc1ccccc1C(=O)Nc1c(C(=O)Nc2ccc(F)cc2)oc2ccccc12,83% (inactive)
6,CC1=C(C(=O)Nc2ccccc2)C(c2cccn2C)n2ncnc2N1 (stereo unspecified),95% (inactive)
7,Cc1cccc(NC(=O)CSc2ccc(-c3sc(-c4ccccc4)nc3C)nn2)c1C,33% (inactive)
8,CCOC(=O)c1cnc2ccc(OCC)cc2c1NCCc1ccc(OC)c(OC)c1,116% (inactive)
9,Cc1cc(C)c(S(=O)(=O)NCC(c2ccco2)S(=O)(=O)c2cccs2)c(C)c1 (stereo unspecified),25% (active)
10,CCOC(=O)c1ccc(NC(=O)CSc2nc(C)c(Cc3ccccc3)c(=O)[nH]2)cc1,45% (active)
11,Cc1ccc(OCC(=O)Nc2c(Cl)ccc3nsnc23)cc1C,71% (inactive)
12,O=c1c2cccnc2n(Cc2ccccc2F)c(=O)n1Cc1ccccc1Cl,62% (inactive)
13,CN(C)/C=C(\C#N)c1nc2ccccc2[nH]1,73% (inactive)
14,CCOc1ccc(CNC(=O)c2cnc3sc(N4CCCCCC4)nn3c2=O)cc1OC,83% (inactive)
15,Cc1ccc(-c2nc3sccn3c2Nc2ccc(C)c(C)c2)cc1,36% (active)
16,CC(=O)N1CCc2cc(CNC(=O)Nc3ccc(Br)c(C)c3)ccc21,87% (inactive)
17,CCOC(=O)N1CCN(Cc2nc3cc(NC(=O)C(C)C)ccc3n2C(C)C)CC1,68% (inactive)
18,O=C(Nc1cccc(C(F)(F)F)c1)Nc1ccc2snnc2c1,11% (active)
19,Cc1ccc(-n2ncc(C(=O)NCCN3CCC(Cc4ccccc4)CC3)c2C2CCN(C(=O)OC(C)(C)C)CC2)cc1,98% (inactive)

row,SMILES,survival
1,COc1ccc2nc(NC(=O)c3nc(SC(C)C)ncc3Cl)sc2c1,93% (inactive)
2,CCCNC(=O)c1ccc(-n2c(-c3ccccc3)cc3c2CCCCC3)cc1,103% (inactive)
3,Cc1cc(C)cc(NC(=O)Nc2cccs2)c1,26% (active)
4,COC(=O)c1ccc(NC(=O)C2(S(=O)(=O)c3ccc(C)cc3)CC2)cc1,134% (inactive)
5,COC(=O)c1nc(C(=O)OC)c(C(=O)OC)nc1C(=O)OC,95% (inactive)
6,CSc1nc(N)c(C#N)c(C(C)C)c1C#N,75% (inactive)
7,Cc1ccc(-c2nc(S(=O)(=O)c3ccc(C)cc3)c(SCC(=O)NC3CCCCC3)o2)cc1,51% (inactive)
8,COc1ccccc1C(=O)Oc1c(Sc2ccccc2)c(C)nn1-c1ccccc1,62% (inactive)
9,COCCN1C(=O)c2[nH]nc(-c3ccccc3O)c2C1c1ccc(Cl)c(Cl)c1 (stereo unspecified),3% (active)
10,COc1ccc(CCNC(=O)CCCn2c(=O)c3ccccc3n(Cc3c(C)cc(C)cc3C)c2=O)cc1OC,89% (inactive)
11,Cc1ccc2[nH]c(=O)c(CN(Cc3ccccc3)C(=O)c3ccco3)cc2c1,103% (inactive)
12,CCc1c(C)sc(NC(=O)C2c3ccccc3Oc3ccccc32)c1C(=O)OC(C)C,41% (active)
13,CC(C)c1ccc(NC(=O)N2CCN(c3ccc(Cl)c(Cl)c3)CC2)cc1,87% (inactive)
14,Fc1ccc(-c2cc(C(F)(F)F)nc(NCc3ccccc3)n2)cc1,85% (inactive)
15,CCOCCCNC(=O)C(c1ccc(OC)cc1)N(Cc1ccc2c(c1)OCO2)C(=O)c1ccccc1O (stereo unspecified),62% (inactive)
16,Cn1c(=O)c2cc(C(=O)N3CCN(c4ccc(Cl)cc4)CC3)sc2c2ccccc21,56% (active)
17,CCOC(=O)c1c(C)oc2ccc(OCC(N)=O)cc12,100% (inactive)
18,COc1cc(NC(=O)CSc2nc(-c3ccco3)cc(C(F)(F)F)n2)cc(OC)c1OC,54% (inactive)
19,Cc1ccc(CN(Cc2ccco2)C(=O)c2ccccc2Cl)o1,74% (inactive)

row,SMILES,survival
1,Cc1ccccc1CNC(=O)c1ccc(CS(=O)Cc2ccc(Cl)cc2)o1 (stereo unspecified),79% (inactive)
2,Cc1c(Cl)cccc1NC(=O)C(=O)NCCc1csc(-c2cccc(F)c2)n1,76% (inactive)
3,CCc1ccc2occ(CC(=O)Nc3sc4c(c3C(=O)NCCOC)CCCC4)c2c1,77% (inactive)
4,Cc1cc(-c2nc3ncccc3o2)ccc1NC(=O)c1ccccc1Br,27% (active)
5,Cc1ccc2[nH]c(=O)c3cc(C(=O)NCCc4ccc(Cl)cc4)sc3c2c1,74% (inactive)
6,CN(C(=O)Nc1cn(C)c(=O)c2ccccc12)c1ccccc1,-5% (active)
7,COc1ccc(C)cc1NC(=O)c1cn(C)c(=O)c2cc(OC)c(OC)cc12,72% (inactive)
8,C=CCc1ccccc1OCc1nc2ccccc2n1CC,49% (inactive)
9,CCOCCCNC(=O)CN1C(=O)COc2ccc(S(=O)(=O)N3CCCC3)cc21,87% (inactive)
10,O=C(c1ccccc1Cl)n1nc(-c2cccnc2)nc1NCc1ccc(F)cc1,55% (inactive)
11,O=S1(=O)c2ccccc2N(Cc2cccc(Cl)c2)c2ccccc21,0% (active)
12,COc1ccc(CSC(=N)N)cc1Cl,97% (inactive)
13,COc1ccc(-c2nc3c4cnn(-c5ccccc5F)c4ncn3n2)cc1,59% (inactive)
14,Nc1nc(CSc2ccccn2)nc(Nc2ccccc2)n1,97% (inactive)
15,COc1ccc(Nc2nnc(-c3cc4c(ccc5ccccc54)oc3=O)s2)cc1,82% (inactive)
16,O=C(Cn1ccn(-c2ccc(F)c(F)c2)c(=O)c1=O)Nc1ccccc1F,65% (inactive)
17,COC(=O)c1ccc(Cn2c(SCC(=O)N(C)c3ccccc3)nc3ccccc32)cc1,60% (inactive)
18,CCSc1ncc(Cl)c(C(=O)Nc2nc3ccc(Cl)cc3s2)n1,100% (inactive)
